Results filed as inconclusive are left out. Activity calls are given as the source filed them. Rule for the calls: active = hit-call score of the fitted dose curve at least 0.9, where 1 is the maximum; inconclusive = response in the unintended direction; inactive = score below 0.9.
Biological target: zebrafish Estrogen Receptor (ER1), esr1 (gene 259252) (UniProt P57717)
Assay: ATG_zfER1_EcoTox2: Attagene TRANS-FACTORIAL EcoTox-2 HepG2 Assay for zebrafish Estrogen Receptor (ER1)
Protocol: ATG_EcoTox2 is a cell-based, multiplexed assay created by modifying the existing Attagene TRANS-FACTORIAL system to include a panel of nuclear receptors from some or all the following species: human (Homo sapiens), african clawed frog (Xenopus laevis), rainbow trout (Oncorhynchus mykiss), japanese medaka (Oryzias latipes), and zebrafish (Danio rerio). The ECOTOX2-FACTORIAL format uses HepG2, a human liver cell line, with measurements taken at 24 hours after chemical dosing in a 24-well plate. ATG_zfER1_EcoTox2 is one of 29 assay components calculated in the ATG_EcoTox2 assay. It is designed to make measurements of mRNA induction, a form of inducible reporter, as detected with fluorescence intensity signals by Reverse transcription polymerase chain reaction (RT-PCR) and Capillary electrophoresis technology.The assay endpoint ATG_zfER1_EcoTox2 was analyzed in the positive analysis fitting direction relative to DMSO as the negative control and baseline of activity. Using a type of inducible reporter, measures of mRNA for gain-of-signal activity can be used to understand the reporter gene at the transcription factor-level as they relate to the gene ER. Furthermore, this assay endpoint can be referred to as a primary readout, because this assay has produced multiple assay endpoints where this one serves a reporter gene function. […]

Sequence of zebrafish Estrogen Receptor (ER1), esr1 (gene 259252) (P57717 whole entry, looked up): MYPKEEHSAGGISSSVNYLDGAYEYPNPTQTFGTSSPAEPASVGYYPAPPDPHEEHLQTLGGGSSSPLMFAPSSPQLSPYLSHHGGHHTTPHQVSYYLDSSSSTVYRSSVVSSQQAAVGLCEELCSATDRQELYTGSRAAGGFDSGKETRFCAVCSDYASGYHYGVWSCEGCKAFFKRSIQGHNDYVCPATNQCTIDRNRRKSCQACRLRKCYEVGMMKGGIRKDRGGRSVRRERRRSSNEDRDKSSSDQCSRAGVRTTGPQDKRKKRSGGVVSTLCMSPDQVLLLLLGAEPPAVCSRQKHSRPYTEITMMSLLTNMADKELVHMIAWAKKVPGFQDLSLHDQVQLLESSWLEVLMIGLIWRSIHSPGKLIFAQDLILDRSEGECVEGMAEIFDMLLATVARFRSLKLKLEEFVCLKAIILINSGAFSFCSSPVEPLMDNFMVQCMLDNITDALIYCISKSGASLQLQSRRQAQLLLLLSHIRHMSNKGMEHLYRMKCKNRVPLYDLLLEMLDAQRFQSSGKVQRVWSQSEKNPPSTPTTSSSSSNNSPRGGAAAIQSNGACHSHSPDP

SMILES: O=S(=O)(O)C(F)(F)C(F)(F)C(F)(F)C(F)(F)C(F)(F)C(F)(F)F
- outcome: inactive
